DSG3 Ab inh – inhibitors of pemphigus antibody binding to human desmoglein-3. P32926. DSG3-coupled beads, scFv-anti-DSG3-GFP binding, flow cytometry; active compounds read low. binding (percent of control), % at 10 µM. 0.48% of 310,000 active. AID 588358;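 active means binding more than 3 SD below its plate's average and above zero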;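 further: hits lower antibody fragment binding to DSG3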
ADAM10 inh – ADAM10 inhibition, QFRET primary screen | O14672 | AID 720582 | inhibition, % at 7 µM | recombinant ADAM10, EDANS/DABCYL FRET peptide cleavage, 3 h | 0.62% of 370,000 active;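 active means inhibition above a per-campaign cutoff equal to the mean of compounds falling between control-based bounds plus 3 SD, cut at about 20% in these data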;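 further: 0% = DMSO wells while the 100% control is not disclosed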
Target sequence (O14672 214-748 limits assumed): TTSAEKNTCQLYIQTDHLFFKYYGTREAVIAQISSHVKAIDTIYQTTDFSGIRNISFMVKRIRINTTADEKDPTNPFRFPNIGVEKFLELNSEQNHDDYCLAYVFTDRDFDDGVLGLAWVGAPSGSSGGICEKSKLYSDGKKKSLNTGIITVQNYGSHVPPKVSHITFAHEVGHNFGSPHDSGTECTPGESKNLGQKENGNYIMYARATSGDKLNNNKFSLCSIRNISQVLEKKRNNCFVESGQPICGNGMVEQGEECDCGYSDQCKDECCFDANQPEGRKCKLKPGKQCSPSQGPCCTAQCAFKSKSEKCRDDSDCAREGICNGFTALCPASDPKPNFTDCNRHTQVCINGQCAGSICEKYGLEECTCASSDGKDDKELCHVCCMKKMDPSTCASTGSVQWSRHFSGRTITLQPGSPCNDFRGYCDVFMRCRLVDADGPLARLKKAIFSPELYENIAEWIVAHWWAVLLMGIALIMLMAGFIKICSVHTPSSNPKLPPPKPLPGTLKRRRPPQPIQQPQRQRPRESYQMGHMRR
ADAM17 inh – inhibitors of human ADAM17. P78536. recombinant ADAM17, EDANS/DABCYL FRET peptide cleavage. inhibition, % at 6.95 µM. 0.83% of 370,000 active. AID 720648;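 active means inhibition above the mean of compounds lying between control limits plus 3 SD, set per campaign, cut at about 8.5% in these data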;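 further: 0% = DMSO-only wells as the low control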
MPTP inh – blocks calcium-induced mitochondrial swelling; isolated mouse mitochondria, Ca2+ swelling absorbance, 30 min; inhibition, % at 10 µM; 1.4% of 360,000 active;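 active means inhibition of 50% or more, scaled per plate between neutral and stimulator controls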;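 further: 0% = DMSO wells given calcium and 100% = 1 mM EGTA wells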
KLK7 zymogen act – activates the human kallikrein-7 zymogen | activation, % at 7 µM | purified proKLK7, EDANS-DABCYL substrate fluorescence; 100% is mature enzyme control, 0% vehicle | P49862 | 0.9% of 370,000 active | AID 652039;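 active means activation above the mean of all tested compounds plus 3 SD, computed per campaign excluding outliers beyond control limits, cut at about 13% in these data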
rCAG binder – molecules binding r(CAG) RNA repeats. r(CAG) RNA repeat, TO-PRO-1 dye displacement fluorescence. inhibition, % at 3 µM. 1.3% of 370,000 active;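 active means inhibition above the plate cutoff, the mean of all test compounds on that plate plus 3 SD, cut at about 35% in these data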;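 further: 0% = DMSO alone and 100% = 100 µM mitoxantrone as full dye displacement; higher means more dye released from RNA so lower well fluorescence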
ADAM10 confirm – human ADAM10 inhibition, confirmation; shares compounds with ADAM10 inh; ADAM10 QFRET peptide cleavage, EDANS fluorescence; inhibition, % at 6.95 µM; 1% of 2,100 active; AID 743208;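 active means inhibition above about 20% chosen separately for each screening run, limit read from the data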;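 further: 0% = DMSO wells and 100% = marimastat wells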
ADAM17 counter – inhibits human ADAM17 in ADAM10 exosite counter-screen. shares compounds with ADAM10 inh. ADAM17 QFRET peptide cleavage, EDANS fluorescence. inhibition, % at 6.95 µM. 0.5% of 2,100 active. AID 743214;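 active means mean triplicate inhibition above the solvent-only control wells' mean plus 3 SD, cut at about 12% in these data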;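 further: 0% = DMSO wells and 100% = marimastat wells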
ADAM10 ctr – ADAM10 inhibition, counter-screen for ADAM17 exosite hits; shares compounds with ADAM17 inh; 47% of 2,900 active; recombinant ADAM10, EDANS/DABCYL FRET peptide cleavage, 3 h; inhibition, % at 6.95 µM; AID 743256;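 active means mean inhibition over the triplicate runs exceeds the activity threshold set in the earlier primary screen, cut at about 20% in these data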;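 further: 0% = DMSO wells and 100% = marimastat wells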
ADAM17 confirm – confirmation of inhibitors of human ADAM17; shares compounds with ADAM17 inh; recombinant ADAM17, EDANS/DABCYL QFRET peptide cleavage; inhibition, % at 6.95 µM; 65% of 2,900 active; AID 743257;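 active means mean inhibition across replicates above the hit cutoff set in the primary screen, cut at about 8.5% in these data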;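 further: 0% = DMSO wells and 100% = marimastat wells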
Active calls of the source: *; · = no result given. Rows were chosen to be rich in hits. Some 4.7% of all compounds tested hit in one or more screens of this group.

SMILES	DSG3 Ab inh	ADAM10 inh	ADAM17 inh	MPTP inh	KLK7 zymogen act	rCAG binder	ADAM10 confirm	ADAM17 counter	ADAM10 ctr	ADAM17 confirm
COC(=O)[C@]12C[C@H](CC(=O)NCc3ccccc3)C(=O)N(CCc3ccc(OC)c(OC)c3)C1=C[C@H](C1CCCC1)O[C@@H]2C	·	5	4	·	0	6	·	·	·	·
Cc1ccc(C(=O)Nc2ccccc2-c2ccccc2)cc1S(=O)(=O)Nc1cccc(C)c1C	100	29*	12*	7	-4	8	17	5	40*	19*
CCCN1C(=O)c2[nH]nc(-c3ccccc3)c2C1c1ccc(Br)cc1 (stereo not given)	·	-3	0	·	0	2	·	·	·	·
Cc1ccc(S(=O)(=O)N2O[C@@H](c3ccccc3)C[C@H]2CON2C(C)(C)CCCC2(C)C)cc1	·	4	3	·	·	·	·	·	·	·
COP(=O)(CC(=O)OC(C)(C)C)C(CC(C)C)NC(=O)OCc1ccccc1 (stereo not given)	·	0	-2	·	-1	-1	·	·	·	·
CCCn1c(SCC(=O)N2c3ccccc3Sc3ccccc32)nc2ccccc21	87	26*	10*	7	0	0	3	0	17	11*
COc1ccc2nc(NC(=O)C3CCCN3S(=O)(=O)c3ccc(C)cc3)sc2c1 (stereo not given)	110	22*	8.6*	5	1	6	0	1	13	8
O=C(NCC1COc2ccccc2O1)c1cccc(S(=O)(=O)N2CCN(c3ccccc3)CC2)c1 (stereo not given)	102	21*	9.9*	0	-2	8	6	2	13	13*
CC(C)C[C@H](NC(=O)c1nc[nH]c1C(=O)NCC(=O)OC(C)(C)C)C(=O)OCc1ccccc1	106	30*	14*	1	1	7	3	1	36*	19*
NS(=O)(=O)c1cccc(NC(=O)CCN2C(=O)C3CCCCC3C2=O)c1 (stereo not given)	98	-5	-6	-1	0	0	·	·	·	·
NS(=O)(=O)c1ccc(NCc2cc(Cl)ccc2OCc2ccccc2F)cc1	111	31*	14*	0	0	9	11	4	47*	21*
CCc1nn2c(=O)cc(COC(=O)c3ccc(SC)cc3OC)nc2s1	105	2	4	-3	0	1	·	·	·	·
O=C(Cc1c(Sc2ccccc2)c2ccccc2n1Cc1ccccc1)NCCO	82	30*	14*	4	1	2	5	1	15	9.1*
CC(C)(C)OC(=O)CC[C@@H](C(=O)NCCCCCCCCCCC(=O)N1CCN(C(=O)OC(C)(C)C)CC1)n1cc(CCCCCNC(=O)OC(C)(C)C)nn1	96	-1	-3	1	0	1	·	·	·	·
O=[N+]([O-])c1ccc(OC[C@@H](O)CN2CCC(C(O)(c3ccccc3)c3ccccc3)CC2)c(Cl)c1	·	7	7	·	1	6	·	·	·	·
Cn1nc(C(C)(C)C)cc1C(=O)N1CCCCC1c1cc(C(=O)Nc2ccc(F)c(Cl)c2)no1 (stereo not given)	·	20*	12*	7	1	3	5	2	20*	12*
O=[N+]([O-])c1cccc(COc2ccc(CO)cc2)c1	·	4	2	·	0	0	·	·	·	·
Cc1cc(=O)n2cn[nH]c2n1	110	-11	-2	-2	0	0	·	·	·	·
CCOC(=O)c1cnc2ccc(OC)cc2c1NCc1ccccc1	104	-51	-11	2	0	0	·	·	·	·
Cc1ccc(Oc2cc(NC(=O)CCCn3nc([N+](=O)[O-])cc3C)cc([N+](=O)[O-])c2)cc1	93	23*	13*	5	0	14	6	3	32*	18*
CCOC(=O)C1CCCN(C(=O)c2cccc(S(=O)(=O)N(Cc3ccccc3)c3ccccc3OC)c2)C1 (stereo not given)	104	30*	14*	-1	0	0	4	1	25*	12*
CCCCCCCCN1C(=O)[C@H](CC(=O)NCc2ccc(OC)c(OC)c2)C[C@@]2(C(=O)OC)CC(C)(C)CC=C12	·	24*	8.7*	-2	0	9	7	3	32*	15*
C[C@@H]1CN([C@@H](C)CO)C(=O)c2cc(Br)cnc2O[C@@H]1CN(C)Cc1ccc(Oc2ccccc2)cc1	·	1	0	-2	1	1	·	·	·	·
O=C(NC(Cc1c[nH]c2ccccc12)C(=O)Nc1ccc(OC(F)(F)F)cc1)c1cccs1 (stereo not given)	95	25*	12*	14	1	9	12	3	59*	30*
Nc1[nH]c(C(=O)c2ccccc2)c(-c2ccccc2Br)c1C(=O)NCCc1c[nH]c2ccccc12	·	4	4	-1	0	11	·	·	·	·
SMILES	DSG3 Ab inh	ADAM10 inh	ADAM17 inh	MPTP inh	KLK7 zymogen act	rCAG binder	ADAM10 confirm	ADAM17 counter	ADAM10 ctr	ADAM17 confirm
C=CC[C@@H](CC(=O)N(CCO)Cc1ccccc1)C(=O)N[C@H](COC(=O)[C@@H](CC=C)Cc1ccc(F)cc1)Cc1c[nH]c2ccccc12	108	39*	14*	1	2	0	10	4	46*	25*
C=CCOC(=O)C1=C[C@H](c2coc3ccccc3c2=O)C[C@H](OCc2ccc(CO)cc2)O1	99	-5	-4	-3	0	-4	·	·	·	·
O=C(c1ccc(C(F)(F)F)cc1)N1CCC(=O)N([C@H](COCc2ccc(Cl)cc2)Cc2ccccc2)CC1	·	13	6	0	0	1	·	·	·	·
Cc1ccc(NC(=O)c2cc(S(=O)(=O)Nc3ccc(C)cc3)cs2)cc1	97	27*	10*	25	1	21	6	3	45*	19*
O=C(NC(=S)Nc1cccc2cc(O)ccc12)c1ccccc1Br	108	-4	-2	2	0	15	·	·	·	·
CCCCC[C@H](C)N1C[C@@H](COCc2ccccc2)Oc2cc(N3CCC[C@H]3C(N)=O)ccc2S1(=O)=O	·	22*	11*	-2	0	7	10	2	39*	23*
Cc1ccc(NS(=O)(=O)c2cc(C(=O)NCCSc3ccc(C)cc3)ccc2C)cc1	102	23*	12*	35	0	9	7	3	38*	20*

Bioassay records deposited in PubChem by several laboratories.
